# Measurements reported in PubChem BioAssay.
# Calls of active or inactive are those of the source. Unless noted, the rule behind the calls is not given here.
# Tests used:
# [1] = compounds binding Alexa647 anti-His antibody – biochemical, small-molecule microarray, 635 nm fluorescence, artefact control for SMM control protein annotation, primary screen (AID 1128); settings: higher = more signal;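 note: score merges feature fluorescence with signal-to-noise for each printed compound spot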
# [2] = test system: Human papillomavirus type 1a E7 protein (residues 1-88); experiment: HPV1a E7 small-molecule binders, primary screen, biochemical, small-molecule microarray, residues 1-88, 635 nm (AID 1129); settings: small-molecule microarray binding, fluorescence 635 nm; higher = more signal
# [3] = target: Focal adhesion kinase 1 (Homo sapiens) (UniProt Q05397); experiment: PTK2 protein binding on printed compound slides – biochemical, small-molecule microarray, 635/667 nm fluorescence, BSA, DTT, primary screen (AID 1130); settings: 635 nm fluorescence, higher = more signal;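 note: composite of spot emission at 667 nm and signal to noise over triplicate slides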
# [4] = test system: Fibrinogen (Alexa647-labelled); experiment: Alexa647-fibrinogen binding to printed small molecules – biochemical, small-molecule microarray, 635/667 nm fluorescence, artefact control for SMM control-protein annotation, profiling panel (AID 1131); settings: fibrinogen-A647 binding fluorescence, higher = more signal;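 note: z-score merges 667 nm fluorescence with per-spot signal-to-noise over triplicate slides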
# [5] = target: Follistatin (Homo sapiens) (UniProt P19883); experiment: FST protein binding to printed compounds – biochemical, small-molecule microarray, 635/667 nm fluorescence, primary screen (AID 1132); settings: 635 nm fluorescence, higher = more signal
# [6] = target: Fibroblast growth factor 2 (Homo sapiens) (UniProt P09038); experiment: basic fibroblast growth factor binding to printed compounds – biochemical, small-molecule microarray, 635/667 nm fluorescence, primary screen (AID 1133); settings: FGF2, fluorescence 635/667, higher = more signal
# [7] = JC-1 mitochondrial potential readout, lung cancer cells – cell-based, A549, JC-1 fluorescence, basal, 24 h, 100 nL, profiling panel (AID 1138); settings: higher = more signal;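 note: A549 lung adenocarcinoma cells under basal conditions with no added stimulus; test concentration not given here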
# Lefty1 = Lefty1 protein binding to printed compounds – biochemical, small-molecule microarray, 635/667 nm fluorescence, primary screen (AID 1139); settings: fluorescence 635/667, higher = more signal
# [8] = test system: wheat germ agglutinin (Triticum aestivum), Alexa647-labelled; experiment: Alexa647-WGA lectin binding to printed small molecules – biochemical, small-molecule microarray, 635/667 nm fluorescence, artefact control for SMM control-protein annotation, profiling panel (AID 1140); settings: WGA-A647 binding, 635 nm fluorescence, higher = more signal;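 note: score merges 667 nm feature emission with signal to noise over triplicate slides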
# [9] = target: Luciferin 4-monooxygenase (Photinus pyralis) (UniProt P08659); experiment: inhibition of purified Photinus pyralis luciferase – biochemical, luminescence, purified enzyme, 2006 set, primary screen (AID 1141); settings: purified firefly luciferase, SteadyGlo luminescence, 30 min; higher = more signal, called active from +8 up or from −8 down;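 note: cell-free assay with purified firefly luciferase at 100 ng per well in PBS; test concentration not given here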
# [10] = test system: Wnt5a (protein binding on small-molecule microarray); experiment: small molecules binding Wnt5a protein – biophysical, small-molecule microarray, 635/667 nm fluorescence, primary screen (AID 1142); settings: 635 nm fluorescence, higher = more signal;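 note: fluorescence read at 667 nm with signal to noise per printed feature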
# [11] = ATP-based viability of Huh7 replicon cells – cell-based, CellTiter-Glo luminescence, basal, 48 h, cytotoxicity control for HCV replication inhibitor project, primary screen (AID 1143); settings: higher = more signal, called active from +8 up or from −8 down;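 note: Huh7 hepatoma cells carrying a hepatitis C replication reporter with no stimulus; test concentration not given here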
# [12] = Pseudomonas biofilm growth suppression – PAO1 strain, BacTiter-Glo luminescence, LB-PBS, primary screen (AID 1144); settings: P. aeruginosa PAO1 biofilm, 12 h, higher = more signal
# [13] = basal CRE-LacZ reporter activity in PC12 – cell-based, unstimulated, primary screen (AID 1145); settings: no forskolin, luminescence, 4.5 h, higher = more signal, called active from +8 up or from −8 down
# [14] = forskolin-driven CRE-LacZ activity in PC12 – cell-based, CRE-LacZ reporter, forskolin-stimulated, primary screen (AID 1146); settings: luminescence, 4.5 h, higher = more signal, called active from +8 up or from −8 down;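 note: PC12 cells with 6xCRE LacZ reporter stimulated by forskolin 10 µM; beta-galactosidase reporter signal reflecting CREB driven transcription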
# [15] = target: Streptavidin (Streptomyces avidinii) (UniProt P22629); experiment: compounds binding control protein streptavidin – biophysical, small-molecule microarray, 635/667 nm fluorescence, artefact control for SMM compound annotation, primary screen (AID 1147); settings: higher = more signal;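 note: signal reflects streptavidin binding to arrayed compounds as a control protein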
# [16] = probe aInhba binding on compound microarray – biochemical, small-molecule microarray, 635/667 nm fluorescence, primary screen (AID 1148); settings: higher = more signal;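 note: score merges 667nm spot fluorescence with signal-to-noise for antibody binding to printed compounds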
# Torsin-1A (Homo sapiens) [17] = target: Torsin-1A (Homo sapiens) (UniProt O14656); experiment: TOR1A wild-type binding on microarray – cell lysate, small-molecule microarray, lysate, 635/667 nm, primary screen (AID 1149); settings: COS7 hTOR1A-WT lysate, 635 nm fluorescence, higher = more signal
# Torsin-1A (Homo sapiens) [18] = target: Torsin-1A (Homo sapiens) (UniProt O14656); experiment: torsin A mutant lysate binding on microarrays – cell lysate, small-molecule microarray, COS7 lysate, 635/667 nm fluorescence, primary screen (AID 1150); settings: COS7 hTOR1A mutant lysate, 635 nm fluorescence, higher = more signal;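 note: score pools 667 nm emission and signal to noise measuring lysate protein binding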
# [19] = test system: Sonic hedgehog protein (Shh); experiment: Sonic hedgehog microarray binding compounds – biochemical, small-molecule microarray, 635/667 nm fluorescence, primary screen (AID 1151); settings: 635 nm fluorescence, higher = more signal;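 note: Shh protein binding to compounds spotted on small-molecule microarray slides; score combines spot fluorescence intensity with signal-to-noise across triplicate slides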
# Chain of Luciferin 4-monooxygenase (Photinus pyralis) (P08659 whole entry, looked up): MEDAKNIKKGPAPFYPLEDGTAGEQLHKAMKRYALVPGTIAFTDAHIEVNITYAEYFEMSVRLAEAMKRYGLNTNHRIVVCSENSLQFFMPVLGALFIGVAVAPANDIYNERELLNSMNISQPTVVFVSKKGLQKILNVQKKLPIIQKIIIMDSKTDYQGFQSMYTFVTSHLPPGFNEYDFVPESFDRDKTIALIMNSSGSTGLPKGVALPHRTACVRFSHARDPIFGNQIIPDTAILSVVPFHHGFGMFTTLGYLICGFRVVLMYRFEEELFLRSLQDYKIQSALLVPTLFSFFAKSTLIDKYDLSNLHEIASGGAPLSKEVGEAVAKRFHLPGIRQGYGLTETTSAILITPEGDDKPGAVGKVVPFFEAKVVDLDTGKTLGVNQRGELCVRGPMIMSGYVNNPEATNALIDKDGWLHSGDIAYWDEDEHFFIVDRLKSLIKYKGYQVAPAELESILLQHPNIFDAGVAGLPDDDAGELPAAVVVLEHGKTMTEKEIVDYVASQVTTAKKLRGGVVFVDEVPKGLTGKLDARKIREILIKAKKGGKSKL
# Chain of Follistatin (Homo sapiens) (P19883 whole entry, looked up): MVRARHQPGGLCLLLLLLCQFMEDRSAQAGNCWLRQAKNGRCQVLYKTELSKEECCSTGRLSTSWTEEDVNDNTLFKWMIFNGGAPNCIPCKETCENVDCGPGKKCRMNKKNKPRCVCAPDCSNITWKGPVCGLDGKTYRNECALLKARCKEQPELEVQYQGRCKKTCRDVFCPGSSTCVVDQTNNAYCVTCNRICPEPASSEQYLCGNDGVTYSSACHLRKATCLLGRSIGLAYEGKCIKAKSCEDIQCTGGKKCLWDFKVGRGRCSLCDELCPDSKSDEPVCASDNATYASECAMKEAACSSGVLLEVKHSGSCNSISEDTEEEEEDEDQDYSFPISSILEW
# Chain of Streptavidin (Streptomyces avidinii) (P22629 whole entry, looked up): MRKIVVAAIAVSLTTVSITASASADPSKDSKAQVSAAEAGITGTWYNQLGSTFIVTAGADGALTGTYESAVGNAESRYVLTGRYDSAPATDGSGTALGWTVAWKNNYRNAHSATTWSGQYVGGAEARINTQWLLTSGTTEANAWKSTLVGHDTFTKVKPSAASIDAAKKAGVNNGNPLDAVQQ
# Chain of Torsin-1A (Homo sapiens) (O14656 whole entry, looked up): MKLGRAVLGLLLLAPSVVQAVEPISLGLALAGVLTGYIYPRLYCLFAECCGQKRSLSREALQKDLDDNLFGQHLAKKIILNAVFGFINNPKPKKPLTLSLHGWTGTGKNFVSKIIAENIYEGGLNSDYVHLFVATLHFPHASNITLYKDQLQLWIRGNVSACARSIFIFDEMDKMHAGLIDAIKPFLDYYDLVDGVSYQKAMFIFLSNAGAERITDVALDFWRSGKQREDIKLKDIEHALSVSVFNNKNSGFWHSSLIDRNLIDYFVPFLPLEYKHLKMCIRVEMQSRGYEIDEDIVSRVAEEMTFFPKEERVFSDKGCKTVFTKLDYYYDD
# Chain of Fibroblast growth factor 2 (Homo sapiens) (P09038 whole entry, looked up): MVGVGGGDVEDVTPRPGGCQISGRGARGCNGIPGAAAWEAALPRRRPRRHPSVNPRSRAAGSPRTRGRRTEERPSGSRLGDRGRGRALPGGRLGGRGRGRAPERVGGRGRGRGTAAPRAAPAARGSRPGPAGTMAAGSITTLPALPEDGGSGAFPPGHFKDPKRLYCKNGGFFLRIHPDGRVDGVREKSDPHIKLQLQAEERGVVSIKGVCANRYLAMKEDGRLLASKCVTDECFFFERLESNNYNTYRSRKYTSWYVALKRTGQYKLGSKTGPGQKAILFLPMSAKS
# Chain of Focal adhesion kinase 1 (Homo sapiens) (Q05397 whole entry, looked up): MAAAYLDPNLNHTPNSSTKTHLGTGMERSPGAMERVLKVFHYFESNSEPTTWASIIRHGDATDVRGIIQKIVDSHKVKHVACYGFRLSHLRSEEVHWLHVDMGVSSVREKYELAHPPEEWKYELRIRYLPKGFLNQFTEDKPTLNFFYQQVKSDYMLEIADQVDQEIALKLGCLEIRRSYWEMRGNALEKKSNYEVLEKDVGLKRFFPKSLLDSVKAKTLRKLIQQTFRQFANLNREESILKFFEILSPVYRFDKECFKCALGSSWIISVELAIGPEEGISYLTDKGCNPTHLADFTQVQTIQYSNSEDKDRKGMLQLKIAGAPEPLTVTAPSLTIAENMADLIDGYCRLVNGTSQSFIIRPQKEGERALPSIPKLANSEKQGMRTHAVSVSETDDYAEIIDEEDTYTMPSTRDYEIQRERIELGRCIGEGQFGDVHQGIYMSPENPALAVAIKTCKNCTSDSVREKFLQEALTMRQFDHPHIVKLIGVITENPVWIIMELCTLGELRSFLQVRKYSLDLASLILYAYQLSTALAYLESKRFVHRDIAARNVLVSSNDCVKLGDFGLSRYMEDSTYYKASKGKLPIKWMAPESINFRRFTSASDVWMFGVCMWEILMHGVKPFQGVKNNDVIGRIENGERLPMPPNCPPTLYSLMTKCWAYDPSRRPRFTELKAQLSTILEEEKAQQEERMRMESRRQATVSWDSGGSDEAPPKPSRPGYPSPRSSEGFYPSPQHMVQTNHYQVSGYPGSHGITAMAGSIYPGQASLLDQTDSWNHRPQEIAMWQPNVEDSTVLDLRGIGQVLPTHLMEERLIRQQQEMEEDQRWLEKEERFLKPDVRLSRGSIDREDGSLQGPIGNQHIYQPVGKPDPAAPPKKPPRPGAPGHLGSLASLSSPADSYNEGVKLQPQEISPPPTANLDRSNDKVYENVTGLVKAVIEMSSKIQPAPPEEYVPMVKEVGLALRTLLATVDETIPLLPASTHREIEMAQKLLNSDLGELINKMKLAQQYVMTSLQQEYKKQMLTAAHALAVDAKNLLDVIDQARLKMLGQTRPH
SMILES,composite z-score [1],composite z-score [2],composite z-score [3],composite z-score [4],composite z-score [5],composite z-score [6],z-score [7],composite z-score (Lefty1),composite z-score [8],z-score [9],composite z-score [10],z-score [11],z-score [12],z-score [13],z-score [14],composite z-score [15],composite z-score [16],composite z-score (Torsin-1A (Homo sapiens) [17]),composite z-score (Torsin-1A (Homo sapiens) [18]),composite z-score [19]
CCCNC(=O)OC[C@H]1O[C@H](CCON=C[C@@H](C)[C@H](OCc2ccccc2)C(C)C)C=C[C@@H]1Oc1ccc(OC)cc1,3.25,-0.603,-0.072,-0.101,-0.134,-0.0238,1.63,0.401,-0.199,-1.46 (inactive),-0.146,-1.1 (inactive),-0.107 (inactive),1.28 (inactive),-0.0248 (inactive),-0.19,-0.104,-0.0998,0.733,0.0021
CCOC(=O)[C@H](CC(C)C)NC(=O)CCC1CC(OC(=O)NCc2ccc3c(c2)OCO3)CC2(CCCC(COC(=O)NCCC(C)C)O2)O1 (stereo not given in full),0.348,-0.438,0.0454,-0.27,-0.14,0.279,0.471,0.172,0.182,0.537 (inactive),0.0093,-0.172 (inactive),-0.32 (inactive),-0.889 (inactive),0.128 (inactive),0.0476,-0.128,-0.0916,-0.0963,0.54
COC(=O)[C@H](C)NC(=O)CCC1CC(OC(=O)NCCc2ccc(F)cc2)CC2(CCCC(COC(=O)NCCc3ccccc3OC)O2)O1 (stereo not given in full),0.706,1.12,0.0694,0.733,1.18,0.591,0.625,0.554,0.432,0.484 (inactive),0.249,0.137 (inactive),0.351 (inactive),0.559 (inactive),0.0825 (inactive),0.553,-0.343,0.284,0.519,0.985
COc1ccc(COC(=O)NN=C2C[C@@H](O)[C@@H](O)[C@@H]3[C@@H]4C(=O)N(Cc5ccccc5)C(=O)[C@@H]4CC[C@@H]23)cc1,0.57,0.343,0.0398,-0.113,0.364,0.164,0.485,0.292,-0.0049,0.778 (inactive),-0.0129,-0.19 (inactive),0.99 (inactive),-0.655 (inactive),0.426 (inactive),-0.323,0.0785,-0.0532,0.226,0.111
O=C1C2=CC[C@H]3C(=O)N(C4CCCCC4)C(=O)[C@H]3[C@H]2[C@H](O)[C@@H]2O[C@H]12,-0.242,-0.958,-0.504,0.0555,-0.864,-0.682,-1.65,-0.455,-0.685,-0.389 (inactive),-0.272,-8.35 (active),-0.366 (inactive),17.1 (active),30.1 (active),-0.408,-0.183,-0.695,-0.53,-0.689
